Assay results from PubChem BioAssay AID651819 (National Center for Advancing Translational Sciences (NCATS), 2012).
Hit rate of the full screen: of about 360,000 compounds, about 1,100 (0.31%) were called active. No stated cut-off is given here; in the data, active means activity change below about -30%; inactive means the rest. Only a selection was taken, and actives are over-represented in it overall.

These compounds were tested on cytosolic chaperonin (CCT/TRiC complex) (assay: High-Throughput Screening for Modulators of Cytosolic Chaperonin Activity). Settings: purified chaperonin ATPase assay, HTRF ADP detection, 30 min; stronger effect = lower value.
Text: The eukaryotic chaperonin named TRiC (for TCP-1 ring complex), also called CCT (for chaperonin containing TCP1), is an essential and conserved chaperone required for the folding and activation of 10-15% of the proteins encoded by the human genome. […] Despite its central role in cellular folding, little is known about TRiC mechanism and mode of substrate binding. Currently, no specific TRiC inhibitors are available. Given the early promise of other chaperone-directed inhibitors as cancer therapeutics (e.g. HSP90 inhibitors), inhibitors of TRiC activity may also selectively target transformed cells and have potential use as therapeutics for cancer.
To this end, a miniaturized assay was developed to screen against the Molecular Libraries Small Molecule Repository (MLSMR).
NIH Chemical Genomics Center [NCGC]
NIH Molecular Libraries Probe Centers Network [MLPCN]
Assay Submitter (PI): Judith Frydman, Stanford University
1.5 uL/well TRiC enzyme suspended in buffer (30 mM TRIS pH7.4, 100 mM KCl, 5 mM MgCl2, 1 mM DTT) was added with BioRAPTR FRD dispenser at 40 nM or 20 nM (based on the enzymatic activity of used batches) final concentration to a white solid bottom medium binding 1536-well plate (Greiner Bio-One, Monroe, NC), and quickly spanned down. 23 nl/well of compound solutions in DMSO were added with a pintool transfer (Kalypsis, San Diego, CA) at a single 76 uM final concentration. Next, 1.5 µl/well ATP was dispensed with BioraptR at 10 uM final concentration after which the plates were incubated at 37 deg C for 30 min. HTRF(R) Transcreener(R) ADP (Cisbio US, Bedford, MA) detection reagents were prepared accordingly to the protocol and dispensed into the plate (1.5 uL/well each), incubated for 30 min at ambient temperature. Then, the plates were read using Envision reader with excitation at 330nm and emission at 615nm (Eu(3)-Cryptate donor signal) and 665nm (d2 acceptor signal). The ratio of […] was calculated for each well.
On the % scale 0 is the no-effect control and ±100 the full control effect.

SMILES	activity change
O=C1CS(=O)CN1c1ccc(Oc2ccccc2)cc1 (configuration not stated)	-3.89% (inactive)
Cc1c(CC(=O)NCC(=O)NCC(=O)O)c(=O)oc2cc3oc4c(c3cc12)CCCC4	-2.16% (inactive)
CC1(C(=O)Nc2cccc3cccnc23)CCN1C(=O)CCC1CCCC1 (configuration not stated)	1.06% (inactive)
CS(=O)(=O)N(Cc1nc2sc3c(c2c(=O)[nH]1)CCCC3)C1CCCCC1	-3.6% (inactive)
CCN(CC)CCN1C(=O)C2C(C(=O)Nc3ccc(Br)cc3)C3C=CC2(O3)C1C(=O)NC1CCCCC1 (configuration not stated)	-40.8% (active)
CCOc1cccc(NC(=O)Cn2nc(-c3ccc4c(c3)OCCO4)ccc2=O)c1	2.22% (inactive)
O=C(OCCN1CCOCC1)C1(c2ccccc2)CCCCC1	0.343% (inactive)
CC(=O)Nc1ccc(NC(=O)C(NS(=O)(=O)c2ccc3c(c2)OCCO3)C(C)C)cc1 (configuration not stated)	-1.81% (inactive)
Cc1ccc(C)c(N2CCN(C(=O)CCCCCn3c(=S)[nH]c4ccc(N5CCOCC5)cc4c3=O)CC2)c1	1.65% (inactive)
O=C1CCC(=O)N1c1ccc(NCCc2ccccc2F)c([N+](=O)[O-])c1	-1.58% (inactive)
COc1ccc(CC(=O)c2ccc(O)cc2O)cc1OC	-38.8% (active)
CCCSc1nsc(N)n1	-1.36% (inactive)
COc1ccc2c(C)cc3nnnn3c2c1	-38.8% (active)
Cc1ccc(O)c(/C=N/NC(=O)COc2ccc3c(C)cc(=O)oc3c2)c1	2.07% (inactive)
OCC1(CCc2ccccc2)CCN(Cc2ccc3nsnc3c2)CC1	-4.83% (inactive)
COc1cccc(CC2(CO)CCN(Cc3cnc(-c4cccc(C)c4)nc3)CC2)c1	-1.28% (inactive)
Cc1onc(-c2c(Cl)cccc2Cl)c1C(=O)c1c[nH]c(C(=O)NC2CC2)c1	0.407% (inactive)
O=C(NCc1ccccc1)C(=O)NCC1OCCN1S(=O)(=O)c1ccc(Br)cc1 (configuration not stated)	-1.3% (inactive)
Cc1cc(=O)oc2ccc(OCC(=O)O)cc12	-57.7% (active)
Cc1ccc(C2C(C#N)C(C#N)N3CCCN23)cc1 (configuration not stated)	0.118% (inactive)
CSc1nnc2c(n1)OC(c1cn(C)c3ccccc13)N(C(C)=O)c1ccccc1-2 (configuration not stated)	-0.161% (inactive)
COc1ccc(CCNC(=O)CS(=O)(=O)Cc2nc(-c3ccc(C)cc3)oc2C)cc1OC	-1.25% (inactive)
COc1ccc(C2=NOC3(CC(=O)N(c4ccc(Cl)cc4)C3=O)C2)c(OC)c1 (configuration not stated)	1.68% (inactive)

SMILES	activity change
COc1ccc2c(c1)C(=O)CC(c1ccccc1)O2 (configuration not stated)	0.324% (inactive)
Cc1ccc(-c2nn(-c3ccccc3)cc2/C=C/C(=O)Nc2cccc(S(N)(=O)=O)c2)cc1	0.245% (inactive)
Cc1n[nH]c(=O)n1-c1ccc(C(C)C)cc1	0.471% (inactive)
CC(C)C(NC(=O)C1CCC(C(C)(C)C)CC1)C(=O)NCCCN1CCCCC1 (configuration not stated)	0.128% (inactive)
O=C(NCCCN1CCCCC1)C1CC(=O)N(CCc2ccccc2)C1 (configuration not stated)	0.88% (inactive)
COc1ccc(CCNS(=O)(=O)c2ccc(C(=O)NCc3ccco3)cc2)cc1OC	-2.3% (inactive)
O=C1CC(c2ccccc2)C(=O)N2C(=O)CC(c3ccccc3)C(=O)N12 (configuration not stated)	-3.94% (inactive)
CC(C)CNC(=O)COC(=O)c1ccccc1OCC(=O)Nc1ccc(Br)cc1	0.0186% (inactive)
COc1ccc(CN2CCCC(CNC(=O)c3ccc(F)cc3)C2)cc1OC (configuration not stated)	-2.54% (inactive)
C=CCOc1ccc(/C=N/NC(=O)C(C)Sc2ccccn2)cc1OCC (configuration not stated)	-2.2% (inactive)
Cc1nc2nc3c(cn2n1)C(=O)CC(c1ccccc1)C3 (configuration not stated)	-0.882% (inactive)
CC(=O)Cn1ncc(N2CCOCC2)c(Br)c1=O	-7.2% (inactive)
CCOC(=O)N/N=C1\CC(C)S(=O)(=O)c2ccc(Cl)cc21 (configuration not stated)	-3.43% (inactive)
CCn1cc(C(=O)NCCO)c(=O)c2cc(F)c(N3CCN(C)CC3)cc21	-0.12% (inactive)
COc1ccc2ccn(C)c2c1	1.51% (inactive)
Cc1ccc(CN2CC(C(=O)NNC(=O)Cn3ccc(C(F)(F)F)n3)CC2=O)cc1 (configuration not stated)	-2.29% (inactive)
S=c1nccc(-c2cc(Cl)sc2Cl)[nH]1	-49.1% (active)
CN(C(=O)c1cccc(OC2CCN(S(=O)(=O)N(C)C)CC2)c1)C1CCOC1 (configuration not stated)	-4.71% (inactive)
CCc1c(C)nc(SCC(=O)NC2CCCC2)[nH]c1=O	-41.7% (active)
COc1cccc(CNS(=O)(=O)c2csc(C(N)=O)c2)c1	0.982% (inactive)
CC1=C(C(=O)NC2CC(C)(C)Cc3c2cnn3-c2ccc(C)cc2)OCCO1 (configuration not stated)	-89.1% (active)
CN(C)C(=O)CCc1ccc2c3c([nH]c2c1)[C@]1(CCC2CCCC2)[C@@H](C(=O)N2CCOCC2)C[C@H](CC(=O)NCc2ccco2)C(=O)N1CC3	0.536% (inactive)
C=CCNc1nc(N)c([N+](=O)[O-])c(NC2CCCCC2)n1	-43.9% (active)

SMILES	activity change
CN(c1ccccc1)S(=O)(=O)c1ccc(C(=O)NCc2cccnc2)cc1	0.104% (inactive)
COc1ccc(NC(=O)CS(=O)(=O)c2ccccc2)cc1	-61% (active)
O=C1N[C@H](Cc2ccccc2)C(=O)N[C@H]1Cc1cn(S(=O)(=O)c2ccccc2)c2ccccc12	-2.61% (inactive)
COc1cccc(C(NC(C)=O)c2nc(-c3cnc4ccccc4c3)cs2)c1 (configuration not stated)	0.873% (inactive)
COc1ccc(Nc2ncnc3sc(C)cc23)cc1	-82.2% (active)
O=C(NCCc1ccc(Cl)cc1)C1CC(=O)N(C2CCCCC2)C1 (configuration not stated)	-0.359% (inactive)
O=C(Nc1ccc(Cl)cc1)/C(=C1\CCCN1)[N+](=O)[O-]	0.411% (inactive)
CSCCC1NC2(C(=O)Nc3ccc(Cl)cc32)[C@@H]2C(=O)N(C3CCCC3)C(=O)[C@H]12 (some centres not stated)	1.03% (inactive)
Cc1onc(-c2c(F)cccc2Cl)c1C(=O)Nc1cccc(S(=O)(=O)N2CCCCC2)c1	-0.204% (inactive)
O=C(CCn1nnc2ccccc21)OCC(=O)c1ccc([N+](=O)[O-])cc1	1.01% (inactive)
CC(=O)c1c(C)[nH]c(C(=O)COc2ccc3c(C)cc(=O)oc3c2)c1C	-0.599% (inactive)
COc1ccc(S(=O)(=O)N2CCOC2CNC(=O)C(=O)NCc2ccncc2)cc1OC (configuration not stated)	0.662% (inactive)
CN1CCN(c2cc3c(cc2F)c(=O)c(C(=O)O)cn3CCF)CC1	-35.1% (active)
CC(=O)Nc1ccc(S(=O)(=O)NCC2CCC(C(=O)NCCc3ccccc3)CC2)cc1 (configuration not stated)	-1.57% (inactive)
COc1ccc(NC(=O)CC(NC(C)c2ccccc2)C(=O)O)cc1 (configuration not stated)	-0.408% (inactive)
O=C(NC(=O)c1cc(OCC(F)(F)F)ccc1OCC(F)(F)F)Nc1ccccc1	-0.0973% (inactive)
O=C(CCN1C(=O)[C@@H]2Cc3ccccc3CN2C1=O)NCc1ccccc1	-37.1% (active)
Cc1nc(SCC(=O)NC2CCCC2)[nH]c(=O)c1C	-0.123% (inactive)
COC(=O)[C@@H](NC(=O)NCc1cccc(OC)c1)C(C)C	-2.29% (inactive)
Cc1cccc2c1cnn2C(=O)CCC(=O)NC1CCCCC1	0.998% (inactive)
CC(C)c1cccc(-c2csc(C(O)c3ccccc3)n2)c1 (configuration not stated)	-0.363% (inactive)
COc1ccccc1N1CCN(C(=O)CSc2ncnc3c2cnn3-c2ccc(C)c(C)c2)CC1	-0.613% (inactive)
CCCN(C(=O)COC(=O)CNS(=O)(=O)c1ccc(NC(C)=O)cc1)C1CCS(=O)(=O)C1 (configuration not stated)	-0.677% (inactive)

SMILES	activity change
Cc1ccc2nc(-c3ccncc3)cc(C(=O)Nc3ccc(OC(F)F)cc3)c2c1	-2.42% (inactive)
COc1ccc(NC(=O)C(=O)NCC(=O)Nc2cccc(C(F)(F)F)c2)cc1	-44.8% (active)
Cc1cc(C)n2nc(C(=O)Nc3cccc(S(=O)(=O)N4CCOCC4)c3)nc2n1	-34.4% (active)
CCOC(=O)CSc1ncc(-c2cccc(Cl)c2)cn1	-0.564% (inactive)
O=C(CSCc1ccccc1Cl)NNC(=O)c1ccccc1	-0.322% (inactive)
CCc1ccc(S(=O)(=O)NCC(O)COc2ccc(OC)cc2)cc1 (configuration not stated)	2.49% (inactive)
CCOC1CS(=O)(=O)CC1OCC (configuration not stated)	0.485% (inactive)
CC1CCN(c2ccc(S(=O)(=O)Nc3cc(C(=O)O)cc(C(=O)O)c3)cc2[N+](=O)[O-])CC1	-0.243% (inactive)
Nc1nc(Nc2ccccc2F)nc(NC2CCCCC2)c1[N+](=O)[O-]	-0.808% (inactive)
O=C(CSCc1c(F)cccc1Cl)NCC1CCCO1 (configuration not stated)	-0.136% (inactive)
CC12CN(Cc3ccccc3)CC(C)(CN(Cc3ccccc3)C1)C2=NO	1.91% (inactive)
CCOc1c2ccc(C(=O)NC3CCCc4ccccc43)cc2nn1CC (configuration not stated)	-6.07% (inactive)
CCc1cc(CNC(=O)CC2C(=O)NCCN2CC2CCCCC2)on1 (configuration not stated)	-0.174% (inactive)
C[C@H]1Cn2cnc(C(=O)N[C@H](C)c3ccccc3)c2C(=O)N1	-0.974% (inactive)
COC(=O)CN(c1nc(C)c(Cl)c(OC)n1)S(=O)(=O)c1ccc(C)cc1	2.28% (inactive)
COc1ccc(C2N=C(N)N=C(N)N2c2ccccc2)cc1OC (configuration not stated)	-35.3% (active)
CSCCC(NC(=O)C1CCC(C)CC1)C(=O)NCc1ccco1 (configuration not stated)	-5.62% (inactive)
Cc1ccc(S(=O)(=O)NCC(=O)Nc2ccc3c(c2)OCCO3)cc1	-2.11% (inactive)
O=C(Cn1nc([N+](=O)[O-])nc1Br)NC1CCCCC1	-63% (active)
O=C(Nc1ccncc1)c1cc(-c2ccccn2)nc2ccc(Br)cc12	-70.4% (active)
O=C(NCCCN1CCOCC1)c1cc(-c2ccccc2F)no1	1.6% (inactive)
O=C(CC(n1cncn1)C(Cl)(Cl)Cl)c1ccc([N+](=O)[O-])cc1 (configuration not stated)	-37.2% (active)
Nc1nc(NCC2CCCO2)nc(Nc2ccccc2F)c1[N+](=O)[O-] (configuration not stated)	0.16% (inactive)
